According to article PMC7819943, “Rice protein-binding microarrays: a tool to detect cis-acting elements near promoter regions in rice”:
Over roughly 39,000 sequences, “fluorescence intensity (a.u.)” has its median near 4,300; the highest 2% begin near 39,000. This is one part of a sample in which the highest values are shown more often than they occur.

target: T1, OsSMF1 (Oryza sativa, UniProt Q6ZLB0 1-436); test: protein-binding microarray (RPBM); PBS, 2% BSA, 51.3 ng/ul salmon testes DNA, 50 uM zinc acetate, 200 nM TF, 25 C, 1 h; high values mean tight binding; settings: protein: recombinant; tags: N-terminal polyhistidine and DsRed monomer fusion (pET32a); chain copies: 2; label: CyDye5-dUTP incorporated in the synthesized complementary strand; 3' TTTTT single-stranded linker to array surface; dsDNA, one strand shown
T1 sequence: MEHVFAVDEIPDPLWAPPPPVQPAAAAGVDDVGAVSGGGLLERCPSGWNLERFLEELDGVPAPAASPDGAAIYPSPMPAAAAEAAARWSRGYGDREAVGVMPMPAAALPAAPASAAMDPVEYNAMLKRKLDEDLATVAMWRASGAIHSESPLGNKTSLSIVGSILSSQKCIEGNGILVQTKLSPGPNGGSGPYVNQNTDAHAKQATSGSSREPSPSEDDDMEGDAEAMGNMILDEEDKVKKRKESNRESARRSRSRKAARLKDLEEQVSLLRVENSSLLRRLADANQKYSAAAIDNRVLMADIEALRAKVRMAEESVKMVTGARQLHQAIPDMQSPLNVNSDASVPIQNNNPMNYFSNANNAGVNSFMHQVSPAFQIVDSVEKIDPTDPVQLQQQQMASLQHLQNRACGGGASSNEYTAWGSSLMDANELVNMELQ
Procedure, shortened: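 An Axon 4000B scanner gave the binding signal as per-feature fluorescence intensity in arbitrary units. This followed washing of a custom Agilent array that had been incubated for 1 h at 25 °C with 200 nM protein in PBS, 2% BSA, salmon testes DNA and 50 µM zinc acetate. The proteins were transcription factors fused at the N-terminus to polyhistidine and DsRed, expressed in E. coli BL21-CodonPlus and purified on Ni–NTA.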

Sequence	binding signal
TGAAAATGGTGTTGGCATCATAAAATATTTAACCAACCCCCGGAGTCACCTAGTGCAG	3150 fluorescence intensity (a.u.)
CACGGCATCGGCATCGGCAGCCACGCCTCGCGTGGCACGGCGGAGTCACCTAGTGCAG	4720 fluorescence intensity (a.u.)
AAATAATTTATGAATAAAACTTTTATCTACGTGTTCTTAACGGAGTCACCTAGTGCAG	4110 fluorescence intensity (a.u.)
GCTGTCCTGCTCGTCGGCCTCCACGCGCGCTCATCGGCCTCGGAGTCACCTAGTGCAG	3240 fluorescence intensity (a.u.)
ATGAAAGGGAATGTGTGGTGGAGGAGGTGGCTGAGAGATTCGGAGTCACCTAGTGCAG	3340 fluorescence intensity (a.u.)
GATATATCCACATCAGCGTGCATACAAGTGTGTCAAAGCTCGGAGTCACCTAGTGCAG	8160 fluorescence intensity (a.u.)
CTAATGGGACTGCTGCTACCCTATCTTTAGTCCGGGACTACGGAGTCACCTAGTGCAG	3270 fluorescence intensity (a.u.)
TAGTACCTTTACTTTTCAGTTTTCACCCCATGTGGCATACCGGAGTCACCTAGTGCAG	3620 fluorescence intensity (a.u.)
AGGGAAAGATTCTAACAAATAAAGAAAAGAACAATGCAGCCGGAGTCACCTAGTGCAG	3260 fluorescence intensity (a.u.)
TCTATAAATATGATGTGGCTATGTACTCAGTACTCACCTGCGGAGTCACCTAGTGCAG	6690 fluorescence intensity (a.u.)
GGCTGCTCATTGTCGTCTCATCTGGGCTTTTCAATGGGCTCGGAGTCACCTAGTGCAG	53700 fluorescence intensity (a.u.)
CTGAAATGACCAGAATGCCCCTCCGTCCTACCCCACAATCCGGAGTCACCTAGTGCAG	19900 fluorescence intensity (a.u.)
CTGCGGTTGCATTGCATGGAGATGGACCCTCAACCAGCTACGGAGTCACCTAGTGCAG	3700 fluorescence intensity (a.u.)
TTTAGAATACTGCTCATACGTCAGTAACAAAGTCACACGACGGAGTCACCTAGTGCAG	3880 fluorescence intensity (a.u.)
AAATTTAAGAATTTTCGGATGCACTTAAAGAAGGACAAGTCGGAGTCACCTAGTGCAG	11000 fluorescence intensity (a.u.)
AACCCCAGAAACCAGAGGCGGGCTGGTTGATCCATTCTTTCGGAGTCACCTAGTGCAG	45000 fluorescence intensity (a.u.)
TTCAAGTCCAACCTCGGCCACATGCTCCGCCTCCGCCTCGCGGAGTCACCTAGTGCAG	3780 fluorescence intensity (a.u.)
CACCAGCACATAAACACAAACCCACAGAAGACATTGCATTCGGAGTCACCTAGTGCAG	5420 fluorescence intensity (a.u.)
CCCACCCCGCGTGCAGCTTAGGCGAACCCTCCTCCCTCCGCGGAGTCACCTAGTGCAG	3660 fluorescence intensity (a.u.)
AGGTTGGTGATTCAGAGATGTCGAGACGTGTGTTCTTTTGCGGAGTCACCTAGTGCAG	4270 fluorescence intensity (a.u.)
TCCTTCTTCTTCTCCTTCCTCACTGCAACACTCTTCGGGGCGGAGTCACCTAGTGCAG	38900 fluorescence intensity (a.u.)

Sequence	binding signal
AGCGAGACACTTTGAGATTTAGTATGAGTCATGTAAATTACGGAGTCACCTAGTGCAG	7830 fluorescence intensity (a.u.)
TTATTATTAGTAAATATGTAGTTTTACGATATTTAGTCTTCGGAGTCACCTAGTGCAG	44400 fluorescence intensity (a.u.)
TCGGCAAGCTGAGACGGCTAGTGAACCTATCAGCCATCAGCGGAGTCACCTAGTGCAG	15900 fluorescence intensity (a.u.)
CTATTAGAATATTTTATAATAGTTAATAGTTAATTAATTACGGAGTCACCTAGTGCAG	39700 fluorescence intensity (a.u.)
GCGGTAGCCAAGCCTGCCACGTCAGCTCTCGCGCAACGTCCGGAGTCACCTAGTGCAG	34600 fluorescence intensity (a.u.)
CGGCGCCTAGACTGCGTATCGTAGCTGTCGAACGTGTCGTCGGAGTCACCTAGTGCAG	3640 fluorescence intensity (a.u.)
CCGCCTTGCGTGGCTGAACTTCTTCTGATGGTCCCCGCCTCGGAGTCACCTAGTGCAG	3290 fluorescence intensity (a.u.)
CTCCATTTTCTCCGGTTTTCGCCGCAGAGTAGGAGCTGAACGGAGTCACCTAGTGCAG	21400 fluorescence intensity (a.u.)
CACCAGGCACCGACTGCCGTAGTGTCACCGGCCACAGTGCCGGAGTCACCTAGTGCAG	3220 fluorescence intensity (a.u.)
AGAGAGAGCGTGGGTGGGGTGGGTGCTCTGGGTGACTGGGCGGAGTCACCTAGTGCAG	6040 fluorescence intensity (a.u.)
TTTGCATGCTTCATTACCACCTTCATCCACGTTGAAAGTACGGAGTCACCTAGTGCAG	4160 fluorescence intensity (a.u.)
AATAAGTAGTTGGTGATACGTGTTAGCCACGAGGCATATACGGAGTCACCTAGTGCAG	4020 fluorescence intensity (a.u.)
TCTATATTCTACTCAATGCTTGGTTCTAAATTGGCCTCAACGGAGTCACCTAGTGCAG	24700 fluorescence intensity (a.u.)
TCAGCAGTAAAGGACAGAAGGCGAAAAGATTTGAGATCTTCGGAGTCACCTAGTGCAG	65500 fluorescence intensity (a.u.)
AAATATAATAAATTTAATGTTAACATATTTTACACGTAAGCGGAGTCACCTAGTGCAG	9740 fluorescence intensity (a.u.)
TTAACAGTTGGTTACTAGTCCTAATTAATTCAGTAGCAATCGGAGTCACCTAGTGCAG	4700 fluorescence intensity (a.u.)
CTGCCTCCTGTTCGCGCTCCACGCCACCACTGCCGACGAGCGGAGTCACCTAGTGCAG	4300 fluorescence intensity (a.u.)
TGGACCTGAACCGAACCACTAAGTAGTAGTACGTGTGAGGCGGAGTCACCTAGTGCAG	41100 fluorescence intensity (a.u.)
GACGACCTTGGCACCCAGCTTCCGTCACTCGCTCGCCGCGCGGAGTCACCTAGTGCAG	3220 fluorescence intensity (a.u.)
ACATGGGGAAAACCAGGGACTAAAACTGTAATCAAACAGTCGGAGTCACCTAGTGCAG	29500 fluorescence intensity (a.u.)
ATTTAATAAAACTTATTTGGTGTTGTAAATGTTGCTAAATCGGAGTCACCTAGTGCAG	26700 fluorescence intensity (a.u.)
